Source: PubChem BioAssay AID1159580 (chemical genetic matrix, 2015)
The campaign covered roughly 5,500 compounds. About 2,000 (36%) were called active. Another 18% or so got no clear call; they are omitted. Rule as the data show it: active = normalized growth mostly below about 0.91 (no sharp cut-off); inconclusive = no clear call, values can overlap the other calls; inactive = mostly above about 0.92. Some of the results follow.

Assay: chemical genetic growth profiling, strain panel (AID 1159580);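 also: tested at 20 µM; growth read once vehicle control cultures reached saturation at 30 °C; 1 = growth at the plate median or of vehicle wells; lower values mean less growth of the strain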
Settings: growth OD

Measured: normalized growth

NCC(=O)c1ccccc1
inactive: S. cerevisiae deletion strains, locus YJR075W, strain HOC1, hits give low values 1.05 | S. cerevisiae deletion strains, locus YKL009W, strain mrt4, hits give low values 0.981 | S. cerevisiae deletion strains, locus YKL068W, hits give low values 1 | S. cerevisiae deletion strains, locus YKL085W, strain MDH1 (second series), hits give low values 0.988 | S. cerevisiae deletion strains, locus YKL085W, strain MDH1, hits give low values 0.988 | S. cerevisiae deletion strains, locus YKL160W, strain elf1, hits give low values 1 | S. cerevisiae deletion strains, locus YKL190W, strain CNB1, hits give low values 1.02 | S. cerevisiae deletion strains, locus YKR001C, strain vps1, hits give low values 0.988 | S. cerevisiae deletion strains, locus YKR026C, strain gcn3, hits give low values 1 | S. cerevisiae deletion strains, locus YKR091W, strain srl3, hits give low values 0.997 | S. cerevisiae deletion strains, locus YLL001W, strain dnm1, hits give low values 1 | S. cerevisiae deletion strains, locus YLL026W, hits give low values 1 | S. cerevisiae deletion strains, locus YLL041C, strain sdh2, hits give low values 1 | S. cerevisiae deletion strains, locus YLR027C, strain aat2, hits give low values 0.997 | S. cerevisiae deletion strains, locus YLR039C, strain RIC1, hits give low values 1.03 | S. cerevisiae deletion strains, locus YLR058C, strain SHM2, hits give low values 1.02 | S. cerevisiae deletion strains, locus YLR102C, strain apc9, hits give low values 0.988 | S. cerevisiae deletion strains, locus YLR113W, strain HOG1, hits give low values 1.07 | S. cerevisiae deletion strains, locus YLR221C, strain rsa3, hits give low values 1.02 | S. cerevisiae deletion strains, locus YLR258W, strain gsy2, hits give low values 0.977 | S. cerevisiae deletion strains, locus YLR262C, strain YPT6 (second series), hits give low values 1.03 | S. cerevisiae deletion strains, locus YLR262C, strain YPT6, hits give low values 1.02 | S. cerevisiae deletion strains, locus YLR268W, strain sec22, hits give low values 0.986 | S. cerevisiae deletion strains, locus YLR320W, strain mms22, hits give low values 0.991 | S. cerevisiae deletion strains, locus YLR330W, strain CHS5, hits give low values 1.02 | S. cerevisiae deletion strains, locus YLR342W, strain FKS1 (second series), hits give low values 0.988 | S. cerevisiae deletion strains, locus YLR342W, strain FKS1, hits give low values 0.992 | S. cerevisiae deletion strains, locus YLR357W, strain rsc2, hits give low values 0.966 | S. cerevisiae deletion strains, locus YLR370C, strain arc18, hits give low values 1.01 | S. cerevisiae deletion strains, locus YLR371W, strain rom2, hits give low values 0.993 | S. cerevisiae deletion strains, locus YLR384C, strain iki3, hits give low values 1.01 | S. cerevisiae deletion strains, locus YLR418C, strain cdc73, hits give low values 1 | S. cerevisiae deletion strains, locus YML016C, strain PPZ1, hits give low values 1.02 | S. cerevisiae deletion strains, locus YML032C, strain rad52, hits give low values 0.986 | S. cerevisiae deletion strains, locus YML120C, strain ndi1, hits give low values 0.989 | S. cerevisiae deletion strains, locus YML124C, strain tub3, hits give low values 0.993 | S. cerevisiae deletion strains, locus YMR058W, strain fet3, hits give low values 1.01 | S. cerevisiae deletion strains, locus YMR078C, strain ctf18, hits give low values 1 | S. cerevisiae deletion strains, locus YMR125W, strain sto1, hits give low values 1.01 | S. cerevisiae deletion strains, locus YMR129W, hits give low values 1 | S. cerevisiae deletion strains, locus YMR205C, strain PFK2, hits give low values 1.01 | S. cerevisiae deletion strains, locus YMR223W, strain ubp8, hits give low values 0.987 | S. cerevisiae deletion strains, locus YMR231W, strain pep5, hits give low values 0.992 | S. cerevisiae deletion strains, locus YMR263W, strain SAP30, hits give low values 1.04 | S. cerevisiae deletion strains, locus YMR307W, strain GAS1, hits give low values 1.02 | S. cerevisiae deletion strains, locus YNL067W, strain RPL9B, hits give low values 1.04 | S. cerevisiae deletion strains, locus YNL071W, strain lat1, hits give low values 0.998 | S. cerevisiae deletion strains, locus YNL128W, strain TEP1, hits give low values 1.05 | S. cerevisiae deletion strains, locus YNL153C, strain GIM3, hits give low values 1.02 | S. cerevisiae deletion strains, locus YNL183C, strain NPR1, hits give low values 0.995 | S. cerevisiae deletion strains, locus YNL209W, strain ssb2, hits give low values 1 | S. cerevisiae deletion strains, locus YNL233W, strain BNI4, hits give low values 1.02 | S. cerevisiae deletion strains, locus YNL248C, strain rpa49, hits give low values 0.99 | S. cerevisiae deletion strains, locus YNL250W, strain rad50, hits give low values 0.985 | S. cerevisiae deletion strains, locus YNL271C, strain bni1, hits give low values 0.986 | S. cerevisiae deletion strains, locus YNL298W, strain CLA4, hits give low values 0.994 | S. cerevisiae deletion strains, locus YNL307C, strain MCK1, hits give low values 0.987 | S. cerevisiae deletion strains, locus YNL322C, strain KRE1 (second series), hits give low values 0.989 | S. cerevisiae deletion strains, locus YNL322C, strain KRE1, hits give low values 1.03 | S. cerevisiae deletion strains, locus YNR049C, strain mso1, hits give low values 1.02 | S. cerevisiae deletion strains, locus YNR052C, strain pop2, hits give low values 0.995 | S. cerevisiae deletion strains, locus YOL006C, strain TOP1, hits give low values 1.09 | S. cerevisiae deletion strains, locus YOL012C, strain htz1 1.45 | S. cerevisiae deletion strains, locus YOL147C, strain pex11, hits give low values 0.993 | S. cerevisiae deletion strains, locus YOR001W, strain rrp6, hits give low values 1.01 | S. cerevisiae deletion strains, locus YOR061W, strain CKA2, hits give low values 1.01 | S. cerevisiae deletion strains, locus YOR069W, strain VPS5, hits give low values 1.01 | S. cerevisiae deletion strains, locus YOR070C, strain gyp1, hits give low values 1 | S. cerevisiae deletion strains, locus YOR080W, strain dia2, hits give low values 0.995 | S. cerevisiae deletion strains, locus YOR083W, strain WHI5, hits give low values 0.994 | S. cerevisiae deletion strains, locus YOR106W, strain vam3, hits give low values 1.02 | S. cerevisiae deletion strains, locus YOR136W, strain idh2, hits give low values 0.991 | S. cerevisiae deletion strains, locus YOR144C, strain elg1, hits give low values 0.999 | S. cerevisiae deletion strains, locus YOR184W, strain ser1, hits give low values 0.983 | S. cerevisiae deletion strains, locus YOR231W, strain MKK1, hits give low values 1.08 | S. cerevisiae deletion strains, locus YOR265W, strain rbl2, hits give low values 1.01 | S. cerevisiae deletion strains, locus YOR270C, strain vph1, hits give low values 1.06 | S. cerevisiae deletion strains, locus YOR290C, strain snf2, hits give low values 0.998 | S. cerevisiae deletion strains, locus YOR316C, strain cot1, hits give low values 0.992 | S. cerevisiae deletion strains, locus YPL051W, strain arl3, hits give low values 1.01 | S. cerevisiae deletion strains, locus YPL055C, strain LGE1, hits give low values 1.06 | S. cerevisiae deletion strains, locus YPL078C, strain atp4, hits give low values 1.02 | S. cerevisiae deletion strains, locus YPL106C, strain sse1, hits give low values 0.973 | S. cerevisiae deletion strains, locus YPL240C, strain hsp82, hits give low values 0.996 | S. cerevisiae deletion strains, locus YPL241C, strain CIN2, hits give low values 1.02 | S. cerevisiae deletion strains, locus YPL256C, strain CLN2, hits give low values 1.05 | S. cerevisiae deletion strains, locus YPR119W, strain clb2, hits give low values 0.996 | S. cerevisiae deletion strains, locus YPR141C, strain kar3, hits give low values 0.993 | S. cerevisiae deletion strains, locus YPR163C, strain tif3, hits give low values 0.99 | S. cerevisiae deletion strains, locus YPR167C, strain met16, hits give low values 0.991 | S. cerevisiae deletion strains, strain wtn01, hits give low values 0.987 | S. cerevisiae strains, strain wild type, hits give low values 1.01
